Laboratory results from the supplement of paper PMC3334620.
In all, about 33,000 sequences were measured (“E-score (-0.5 to 0.5)”: median about -0.0014, highest 2% from about 0.25 on). The list comes from a sample in which the highest values are over-represented; it also holds similar and randomly drawn sequences.

These sequences were tested against T1, Cad1 (UniProt P24813) (assay: PBM E-score (8-mer binding enrichment) (E-score (-0.5 to 0.5)); higher = stronger / more preferred TF binding). Conditions: protein concentration: 100 nM; construct: GST-full length.
T1 sequence: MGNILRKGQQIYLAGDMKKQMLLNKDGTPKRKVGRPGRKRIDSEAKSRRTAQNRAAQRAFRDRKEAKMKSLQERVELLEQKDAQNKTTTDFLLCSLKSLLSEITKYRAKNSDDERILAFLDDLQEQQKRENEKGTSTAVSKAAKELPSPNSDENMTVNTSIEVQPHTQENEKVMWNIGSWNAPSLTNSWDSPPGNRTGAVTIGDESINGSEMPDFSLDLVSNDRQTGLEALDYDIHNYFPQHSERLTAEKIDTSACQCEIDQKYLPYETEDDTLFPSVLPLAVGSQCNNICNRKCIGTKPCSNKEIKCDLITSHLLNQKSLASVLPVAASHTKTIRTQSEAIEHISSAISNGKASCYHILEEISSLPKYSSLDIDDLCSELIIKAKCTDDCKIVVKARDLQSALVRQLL
Procedure, shortened: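 Full-length yeast transcription factors or their DNA-binding domains, GST-tagged and expressed with PURExpress, were applied at about 100-200 nM to universal all-10-mer Agilent arrays. These arrays had been made double-stranded by primer extension on fresh or once-stripped slides. Detection used fluorescent anti-GST, normalisation used masliner, and E-scores for ungapped eight-base words pooled with reverse complements came from the Universal PBM Analysis Suite.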

| Sequence | PBM E-score |
| --- | --- |
| TAACGAAA | 0.26 |
| AAAAATTT | 0.269 |
| CTAACTGC | -0.0676 |
| ATAAGCTA | -0.0126 |
| CCTCGAAC | -0.0906 |
| CATCAAGA | 0.0115 |
| TAACTTAA | 0.259 |
| ACCGATTA | 0.123 |
| CAAGCAAA | 0.0203 |
| CATTACTC | 0.0943 |
| ATTTAATG | 0.213 |
| CGCAGACA | 0.122 |
| ATGAGTAA | 0.286 |
| AAAAGAAT | 0.257 |
| CATTACGA | 0.0111 |
| ATGTAATC | 0.168 |
| GATTTCAA | 0.013 |
| CAATATTC | 0.0508 |
| ATATTCAA | 0.144 |
| AACCGGTA | -0.0764 |
| AAATTATG | 0.255 |
| ATCGTTAC | 0.0243 |
| AACCGCTT | 0.0439 |
| ATAAGCAT | 0.0827 |
| GTCTAAGA | 0.151 |

| Sequence | PBM E-score |
| --- | --- |
| CGCATATC | 0.318 |
| CTTACATC | -0.00465 |
| ATAAACAA | 0.261 |
| GGAATCGA | 0.00927 |
| CCTTATCG | 0.0678 |
| CTTCTCGA | 0.0254 |
| ATTAACAA | 0.201 |
| GCGTCGAA | 0.116 |
| CCAAAGGG | -0.0732 |
| ACTCGCAT | 0.101 |
| GCGCGCAA | 0.303 |
| AGGTCCCG | -0.0309 |
| CAAACAAG | 0.0295 |
| ATGCGCAC | 0.14 |
| CATGTGCG | 0.173 |
| ATTACACA | 0.284 |
| ACCTGATG | -0.134 |
| GTCGCGAC | 0.391 |
| AACCCCTC | -0.319 |
| GTTACTAA | 0.374 |
| CGATACAC | 0.00183 |
| CCTCCATA | -0.254 |
| CCTAGATA | -0.0467 |
| ATTCCTTC | 0.105 |
| ATAACAAA | 0.312 |

| Sequence | PBM E-score |
| --- | --- |
| CGCTACTA | 0.276 |
| TTACATAA | 0.438 |
| GTACTCAC | 0.158 |
| GAGCTTGC | -0.048 |
| CGTACCAA | 0.256 |
| GTTAATCA | 0.318 |
| CTGACATA | 0.205 |
| AGTTTCCG | 0.105 |
| CATAGCGC | 0.26 |
| CGCGCGCG | 0.214 |
| ATAAGATA | 0.264 |
| CTATATAC | 0.27 |
| CGCGATTA | 0.187 |
| GTTAATTA | 0.23 |
| CACTGTAA | 0.00669 |
| ATTGCCTG | 0.0283 |
| ACGCGCAA | 0.206 |
| CTTTATAA | 0.101 |
| AGCATGCC | -0.111 |
| GCGGGATA | 0.0173 |
| CACGCTGA | 0.143 |
| CGTACTTC | 0.096 |
| AATGTAAA | 0.193 |
| AATAATCA | 0.218 |
| ACATAATA | 0.178 |

| Sequence | PBM E-score |
| --- | --- |
| AATTGTAC | 0.252 |
| CTTGTACA | -0.0604 |
| CTCTGAAC | -0.212 |
| AATTTTGG | 0.149 |
| AAGTCATG | 0.0989 |
| ACTAATCT | 0.135 |
| ACTAGAAT | 0.0557 |
| AGCTAGTG | -0.0897 |
| ATATTATA | 0.164 |
| ATTACAGA | 0.152 |
| ATTACAAG | 0.0206 |
| CGCAGACG | 0.257 |
| ATAAGATC | 0.0938 |
| GATTTTTA | -0.0272 |
| CGACTTAA | 0.0481 |
| AGAACAGC | 0.00791 |
| ATTTCTCG | 0.332 |
| CAGCTAAA | -0.121 |
| AATCCCAG | 0.0625 |
| CCCTCCCG | -0.226 |
| AACGAAAC | 0.187 |
| ATCGCGAT | 0.237 |
| GCAGAGGA | 0.0638 |
| GTTGACTA | 0.0212 |
| CTCGGCAG | 0.136 |

| Sequence | PBM E-score |
| --- | --- |
| CCCCTATA | -0.144 |
| AAGTTGGG | -0.0322 |
| AAATGATT | 0.261 |
| AAGTAAGA | -0.215 |
| ATATATTA | 0.368 |
| ATTAGTGA | 0.14 |
| AAGTGCTA | -0.257 |
| CTACTGCC | -0.162 |
| TGACATAA | 0.266 |
| GCCGCGGC | 0.347 |
| CAAGTGGA | -0.0832 |
| ACGTAAGA | 0.199 |
| GTCTCCTA | -0.194 |
| CCTTAGTA | 0.0752 |
| CGCAACGA | -0.00619 |
| AGTCGCGA | 0.285 |
| AAATATGT | 0.277 |
| ACTACCGG | -0.231 |
| AACGCTTC | -0.0949 |
| GATACTGA | 0.14 |
| CCAGCCCG | -0.102 |
| ACAGCTGG | 0.0155 |
| TAGTTATA | 0.068 |
| ATGCCAAT | -0.0122 |
| ACAGCGCC | -0.0091 |

| Sequence | PBM E-score |
| --- | --- |
| GAACGAAA | -0.0129 |
| ATGTTTTC | 0.268 |
| GAATCCAA | -0.0184 |
| CTAGCTTC | 0.0393 |
| GCTTAGCC | -0.148 |
| AAAGTCGC | 0.124 |
| TGTATACA | 0.272 |
| ACTTAATA | 0.186 |
| AAAAAATT | 0.12 |
| CGCACCGA | -0.0919 |
| ATGCGCAA | 0.107 |
| TTACGCAA | 0.268 |
| ACCAATAT | 0.306 |
| ACTAAGCT | 0.223 |
| AACCTCAC | -0.112 |
| CCCACCCC | 0.0432 |
| ACATTTAG | -0.126 |
| TAGTAAGA | 0.265 |
| CGTATTAA | 0.0596 |
| TCGCGTAA | 0.19 |
| ACGATTAA | 0.0443 |
| TCTTATAA | 0.0694 |
| CTTTGTCC | 0.058 |
| GGTGCAGA | -0.217 |
| CCCTGAAC | 0.229 |

| Sequence | PBM E-score |
| --- | --- |
| GCATAAGA | 0.108 |
| AACGAACG | 0.0769 |
| CCAAAATA | 0.147 |
| ATAGTGTA | 0.0723 |
| AGCCGGCG | 0.0742 |
| CCAGTGCC | -0.0306 |
| ATACTCTA | -0.0262 |
| AGCGCTTA | 0.336 |
| CTTCGCGC | 0.263 |
| AACGATAC | 0.0534 |
| ACATAAGC | 0.107 |
| CGTTCTGA | -0.16 |
| CAACATCG | 0.0708 |
| CAAATTTC | 0.201 |
| TCTAATCA | 0.181 |
| TCATATCA | 0.0259 |
| CGAAGCTC | -0.231 |
| AATCGATA | 0.288 |
| AAGGTGAG | -0.192 |
| AATCAGCA | 0.258 |
| CGTCCGAA | 0.1 |
| TACCCAGA | 0.109 |
| TGTTATAA | 0.253 |
| TATATAAA | 0.23 |
| ATATCAAG | 0.251 |

| Sequence | PBM E-score |
| --- | --- |
| AACCCCAT | -0.107 |
| ACGGAGAC | 0.128 |
| TAATAACA | 0.15 |
| ATTTTGTC | 0.121 |
| CCGAACAA | 0.107 |
| AGGTGCAA | -0.0504 |
| GTTTAATA | 0.189 |
| ATTCGTTC | 0.09 |
| ACAGTCCC | -0.188 |
| CTTAACAC | 0.127 |
| GGCGCGCA | 0.195 |
| ATAATATA | 0.227 |
| AACCAGAC | -0.0829 |
| ATCATAAG | 0.0855 |
| ATGTTAAC | 0.0833 |
| AGCCGCAT | -0.0263 |
| ACTTAGTG | -0.142 |
| GCCACAGC | -0.115 |
| ACAAATAT | 0.262 |
| GGAAGCGA | -0.0787 |
| TGCGAAAA | 0.266 |
| CCTGATCG | -0.0975 |
| CACATAAG | 0.00562 |
| AAAGATAC | -0.051 |
| TGGCGCCA | 0.198 |

| Sequence | PBM E-score |
| --- | --- |
| CGAGACCA | -0.0428 |
| AACGTAAA | 0.0278 |
| ACTATAGA | -0.00757 |
| ATATTAAA | 0.385 |
| AATTAAGA | 0.104 |
| CTATCAAC | 0.219 |
| ATACATAC | -0.195 |
| ATGATATC | 0.0971 |
| CCTGCCTA | -0.0584 |
| ATGACGTC | 0.0734 |
| CTTCGTTA | -0.0282 |
| ATTAATCC | 0.161 |
| ATTGTACA | 0.106 |
| ATACTTGC | 0.0566 |
| CGAACCGC | -0.0247 |
| ACGTAAGC | 0.287 |
| AGCTCACT | -0.0157 |
| AGCGTACG | 0.00701 |
| GAAATTAC | 0.234 |
| GTTATAAA | 0.184 |
| GTGTTTAA | 0.233 |
| AAGTGGCA | -0.0104 |
